# Assay results as given in PubChem BioAssay (EPA / NIEHS).
# Records with an inconclusive call do not appear. The source made the active and inactive calls. The calls were made as follows, unless noted: active = hit-call score of the fitted dose curve at least 0.9, where 1 is the maximum; inconclusive = response in the unintended direction; inactive = score below 0.9.
# What was measured:
# [1] = CCTE_Padilla_ZF_144hpf_TERATOSCORE: (Legacy) CCTE's 144 Hour Post-fertilization zebrafish Assay Teratoscore, Padilla Lab (AID 2283679; active = hit-call score of the fitted dose curve at least 0.9, where 1 is the maximum; inactive = score below 0.9;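 as to AC50: zebrafish embryos with chorions exposed by immersion from 6-8 hpf to 5 dpf with daily renewal; teratogenicity score from eye scoring of death hatching and malformations at 144 hpf; higher score means more developmental defects relative to DMSO baseline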)
# How it was run: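 Larvae scored by eye at 144 hpf for death, hatching and malformations after a day in clean Hanks'. Before that, daily-renewed exposure at 80 uM (0.4% DMSO, 26C) from roughly 6-8 hpf through 5 dpf, 4 embryos per chemical.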
# [2] = Tanguay_ZF_120hpf_ActivityScore_legacy: (Legacy) Oregon State University Tanguay Lab 120 Hour Post-fertilization zebrafish Assay Score for Activity (AID 2283742);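 as to AC50: dechorionated Tropical 5D wild-type zebrafish embryos held singly per well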
# How it was run: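 Dechorionated 5D embryos, one per well, static exposure 6–120 hpf, 28C, sealed and dark; final DMSO 0.64% (vol/vol). Brightfield binary scoring of mortality plus 18 endpoints; gain-of-signal fit versus DMSO baseline.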
# [3] = STM_H9_OrnithineISnorm_perc: Stemina devTOX quickPredict H9 human embryonic stem cell (hESC)-based Assay for Ornithine (ORN) Metabolite Biomarker, Normalized (AID 2283712; active = hit-call score of the fitted dose curve at least 0.9, where 1 is the maximum; inactive = score below 0.9;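 also: ornithine released into spent medium during last day measured by mass spectrometry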)
# How it was run: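 Ornithine in spent medium from the last 24 h of a 72 h exposure, deproteinised and quantified by UPLC-HRMS against an isotope-labelled internal standard, expressed relative to 0.1% DMSO. Pluripotent H9 cells; compound refreshed every 24 h.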
# [4] = STM_H9_CystineISnorm_perc: Stemina devTOX quickPredict H9 human embryonic stem cell (hESC)-based Assay for Cystine (CYSS) Metabolite Biomarker, Normalized (AID 2283713; active = hit-call score of the fitted dose curve at least 0.9, where 1 is the maximum; inactive = score below 0.9)
# How it was run: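 Cystine in spent media from the last 24 h of a 72 h H9 hESC exposure (daily re-dosing), measured by UPLC-HRMS. Values normalized to isotopic internal standard, then to 0.1% DMSO; viability via CellTiter-Fluor.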
# [5] = STM_H9_OrnCyssISnorm_ratio: Stemina devTOX quickPredict H9 human embryonic stem cell (hESC)-based Assay for Ornithine (ORN):Cystine (CYSS) Ratio (AID 2283714)
# How it was run: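 UPLC-HRMS of spent media: ORN/CYSS ratio of internal-standard-normalized percentages, DMSO (0.1%) baseline. Pluripotent H9 hESCs, 72h exposure, daily re-dosing with fresh media; last 24h media collected.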
# [6] = CEETOX_H295R_MTT_cell_viability: Viability Assessment in the CeeTox HT-H295R MTT Assay (AID 2283718; active = hit-call score of the fitted dose curve at least 0.9, where 1 is the maximum; inactive = score below 0.9)
# How it was run: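 Human H295R adrenal cells, prestimulated 48 h with 10 uM forskolin, were exposed 48 h to chemicals in 0.1% DMSO. Viability was measured in the same wells by MTT (0.5 mg/ml, 4 h, 37 C), absorbance 570/650 nm, as percent of controls.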
# [7] = target: Luciferin 4-monooxygenase (Photinus pyralis) (UniProt P08659); assay: CCTE_Simmons_QuantiLum_inhib_2: CCTE's Firefly Luciferase Inhibition Assay, Simmons Lab (AID 2283767);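 as to AC50: potency for inhibitors that lower luciferase luminescence relative to DMSO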
# How it was run: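 Eight test concentrations, 5 nM up to 87.5 uM final, preincubated 30min at 37C in the dark with purified luciferase (0.5% DMSO final). Detection reagent (150uM D-luciferin, 147uM dATP, 75uM CoA, pH 7.8) injected per well before kinetic luminescence read; three replicates.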
# Sequence of Luciferin 4-monooxygenase (Photinus pyralis) (P08659 whole entry, looked up): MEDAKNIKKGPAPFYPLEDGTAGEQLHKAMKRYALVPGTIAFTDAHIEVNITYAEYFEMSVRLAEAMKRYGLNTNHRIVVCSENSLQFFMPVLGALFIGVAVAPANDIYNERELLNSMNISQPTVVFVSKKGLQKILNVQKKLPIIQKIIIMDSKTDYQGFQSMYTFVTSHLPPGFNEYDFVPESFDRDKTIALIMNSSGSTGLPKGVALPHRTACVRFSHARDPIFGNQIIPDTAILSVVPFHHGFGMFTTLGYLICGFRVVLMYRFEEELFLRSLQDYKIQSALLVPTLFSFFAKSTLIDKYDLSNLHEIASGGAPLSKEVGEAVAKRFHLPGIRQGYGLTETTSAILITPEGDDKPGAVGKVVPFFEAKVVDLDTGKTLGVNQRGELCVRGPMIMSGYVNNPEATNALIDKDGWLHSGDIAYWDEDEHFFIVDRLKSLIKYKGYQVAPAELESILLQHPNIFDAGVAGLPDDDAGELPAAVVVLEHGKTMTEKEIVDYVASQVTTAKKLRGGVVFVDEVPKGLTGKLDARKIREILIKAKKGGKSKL
compound,measurement,setting,value
c1ccc2n[nH]nc2c1,outcome,[1],inactive
same,outcome,[2],inactive
Clc1cc(Cl)c2c(c1)N=C1CCCCCN1C2,AC50,[1],12.2 µM (active)
same,outcome,[3],inactive
same,outcome,[4],inactive
same,outcome,[5],inactive
same,outcome,[6],inactive
same,AC50,[2],18 µM (active)
Cc1cc2c(cc1C(F)(F)F)N(C(=O)Nc1ccc(Oc3cccnc3C)nc1)CC2,outcome,[6],inactive
same,outcome,[2],inactive
NCc1cccc(C2CCN(C(=O)c3ccc(C#Cc4ccccc4F)o3)CC2)c1,AC50,[1],14.5 µM (active)
same,AC50,[2],31.6 µM (active)
same,outcome,[7],inactive
CCN(CC)C(=O)c1cc(S(=O)(=O)Cc2ccccc2)c(N2CCC(c3ccccc3)CC2)cc1N(CC)CCN(C)C,AC50,[1],20.7 µM (active)
same,AC50,[2],17.2 µM (active)
CCO[Si](CCCNC(N)=O)(OCC)OCC,outcome,[2],inactive
COCC(C)OCC(C)OCC(C)O (stereo not drawn),outcome,[2],inactive
CCCCCCCCCCCC[N+](C)(C)C,AC50,[3],7.79 µM (active)
same,AC50,[4],1.6 µM (active)
same,AC50,[5],4.73 µM (active)
same,outcome,[6],inactive
same,outcome,[2],inactive
O=C1CCC(C2CCCCC2)CC1,AC50,[1],60.4 µM (active)
same,outcome,[2],inactive
same,AC50,[7],3.38 µM (active)
CCCOC(=O)c1cc(O)c(O)c(O)c1,outcome,[2],inactive
same,outcome,[7],inactive
CCCCCCCCN(C)CCCCCCCC,outcome,[3],inactive
same,outcome,[4],inactive
same,outcome,[5],inactive
same,outcome,[6],inactive
same,outcome,[2],inactive
OCCO,outcome,[3],inactive
same,outcome,[4],inactive
same,outcome,[5],inactive
same,outcome,[2],inactive
CCCC(=O)OCCC(C)C,outcome,[2],inactive
Cc1cc(F)ccc1-c1cc(N2CC[C@@H](O)[C@H]2CO)ncc1N(C)C(=O)C(C)(C)c1cc(C(F)(F)F)cc(C(F)(F)F)c1,AC50,[1],4.05 µM (active)
same,outcome,[2],inactive
CO[C@H]1/C=C/O[C@@]2(C)Oc3c(C)c(O)c4c(O)c(c(/C=N/N5CCN(C)CC5)c(O)c4c3C2=O)NC(=O)/C(C)=C\C=C\[C@H](C)[C@H](O)[C@@H](C)[C@@H](O)[C@@H](C)[C@H](OC(C)=O)[C@@H]1C,outcome,[3],inactive
same,AC50,[4],3.27 µM (active)
same,AC50,[5],4.04 µM (active)
same,outcome,[6],inactive
same,outcome,[2],inactive
same,AC50,[7],22.6 µM (active)
O=C(O)Cc1cc(I)c(Oc2ccc(O)c(I)c2)c(I)c1,AC50,[1],0.101 µM (active)
same,AC50,[2],31.3 µM (active)
same,outcome,[7],inactive
O=C=NCCCCCCN=C=O,AC50,[3],0.0164 µM (active)
same,outcome,[4],inactive
same,outcome,[5],inactive
same,outcome,[2],inactive
O=C(O)Cn1c(=O)n(Cc2ccc(Br)cc2F)c(=O)c2ccc(Cl)cc21,outcome,[6],inactive
same,outcome,[2],inactive
CC(C)(C)c1csc(-c2cc3cc(OCc4ccccc4CC(=O)O)ccc3o2)n1,AC50,[1],1.71 µM (active)
same,AC50,[2],27.1 µM (active)
same,AC50,[7],10.7 µM (active)
c1ccc2ccccc2c1,outcome,[2],inactive
Cc1ncc(CO)c(CO)c1O,outcome,[1],inactive
same,outcome,[2],inactive
Cc1cccc2ccccc12,outcome,[2],inactive
CCCCCCCCCC(=O)O,AC50,[1],65.8 µM (active)
same,outcome,[2],inactive
